Source: PubChem BioAssay
IL-1B inflam inh – qHTS for Inhibitors of Inflammasome Signaling: IL-1-beta AlphaLISA Primary Screen; activity change, % at 57.5 µM; THP-1 LPS/ATP IL-1B secretion, AlphaLISA, 16 h; active compounds read low; 4.7% of 360,000 active; AID 743279, 2014; in the data active = activity change below about -50%; inconclusive = mostly about -30% to -49%
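THP-1 cells pretreated 1 hr with compounds (up to 57.5 uM final), then stimulated with LPS (250 ng/mL final) plus ATP (1.25 mM final); secreted IL-1B measured by AlphaLISA after 16 hr, decreased signal indicating inhibition.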
ELG1 repair inh – qHTS screen for small molecules that inhibit ELG1-dependent DNA repair in human embryonic kidney (HEK293T) cells expressing luciferase-tagged ELG1. HEK293T ELG1-luciferase reporter, luminescence, 16 h; DNA damage induced by 5-fluorouridine. Potency, µM (series often up to 46.1 µM), without a hit: at the highest dose activity change, negative = inhibition, hits mostly inhibitors. AID 504467, 2011. 2.3% of 330,000 active; note: potency is the fitted concentration of half-maximal effect; nearly all actives have a fitted effect of over 55% in size
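Cells (2,000 per well) received 5-fluorouridine plus test compound or DMSO and were incubated 16 hr at 37 °C, 5% CO2. Luciferase activity was read by luminescence 30 min after ONE-Glo addition; signal suppression marked inhibition of damage-induced ELG1 function.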
HT1080 IDH1KD tx – qHTS for induction of synthetic lethality in tumor cells producing 2HG: qHTS for the HT-1080-IDH1KD cell line; HT-1080 IDH1 knockdown viability, ATP luminescence, 48 h; 2% of 360,000 active; Potency, µM (series often up to 46.1 µM), without a hit: at the highest dose activity, negative = toxicity, usual class: cytotoxic;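 note: potency is the fitted concentration of half-maximal effect; 0% = DMSO wells and -100% = cell-free medium wells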
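% activity derives from luminescence (CellTiter-Glo), normalised to DMSO and no-cell wells. HT-1080-IDH1KD cells, 750/well, had 48 h compound exposure at 37 °C.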
HT1080NT lethal – qHTS for induction of synthetic lethality in tumor cells producing 2HG: qHTS for the HT-1080-NT fibrosarcoma cell line. Potency, µM (titrated, usually from 46.1 µM), for inactives: at the highest dose activity, negative = less viability, hits mostly cytotoxic. AID 686970, 2013. 1.6% of 360,000 active. HT-1080-NT fibrosarcoma viability, CellTiter-Glo ATP luminescence, 48 h;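 note: NT is the 2HG producing partner of a matched IDH1 knockdown line; potency is the fitted concentration of half-maximal effect; 0% = DMSO-treated cells and -100% = media-only wells without cells; nearly all actives have a fitted effect of over 55% in size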
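HT-1080-NT; 750 cells/well; 5% FBS RPMI; 48 h compound, 37 degrees C; CellTiter-Glo luminescence; curve fitting and curve-class assignment.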
DT40 TDP1 no CPT – qHTS for Inhibitors of human tyrosyl-DNA phosphodiesterase 1 (TDP1): qHTS in cells in absence of CPT; DT40 Tdp1-/- hTDP1 cells, no CPT, ATP luminescence, 48 h; Potency, µM (top dose mostly 46.2 µM), for inactives: at the highest dose activity change, negative = growth inhibition, usual class: inhibitors; 15% of 420,000 active; AID 686978, 2013; note: potency is the fitted concentration of half-maximal effect; nearly all actives have a fitted effect of over 55% in size
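Stably hTDP1-transfected Tdp1-null chicken DT40 cells were treated with library compounds minus camptothecin and grown for at least 48 hr at 37 °C, after which cellular ATP was quantified by luminescence.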
TDP1 cell CPT – qHTS for Inhibitors of human tyrosyl-DNA phosphodiesterase 1 (TDP1): qHTS in cells in presence of CPT; 12% of 420,000 active; Potency, µM (top dose mostly 46.2 µM), for the others: top-dose activity change, negative = growth inhibition, actives largely listed as inhibitors; chicken DT40 Tdp1-/-;hTDP1 cells + 20 nM CPT, ATP luminescence, 48 h; note: potency is the fitted concentration of half-maximal effect; nearly all actives have a fitted effect of over 55% in size
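Chicken DT40 Tdp1-/- cells complemented with human TDP1, 400 cells/well, exposed to compounds plus 20 nM camptothecin for at least 48 h at 37 C; viability read as ATP content by CellTiter-Glo luminescence.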
* = called active by the depositor. A selection: hits, their analogues and other compounds. The true share with any hit is near 19%. Unless noted, calls come from the whole dose curve; as a rule, active = well fitted curve in the direction sought with a large enough effect; inconclusive = small, poorly fitted or top-dose-only effect, or another doubt; inactive = no such curve, though single readings can be large; an effect the other way counts as inactive or inconclusive. Unless noted, % is set by controls: 0 for no effect and ±100 for the full control effect.

Results for Cc1nc2ccc(NC(=O)c3cccc(C(F)(F)F)c3)cc2o1 ?
IL-1B inflam inh: inconclusive; ELG1 repair inh: 26%; HT1080 IDH1KD tx: 3%; HT1080NT lethal: 2%; DT40 TDP1 no CPT: inconclusive; TDP1 cell CPT: 23µM*

Results for OC[C@@H]1CN(Cc2ccc(-c3ccccc3)cc2)C[C@H](n2cnc3c(NCc4ccncc4)ncnc32)O1 ?
IL-1B inflam inh: -10; HT1080 IDH1KD tx: 23µM*; HT1080NT lethal: inconclusive; DT40 TDP1 no CPT: 3.3µM*; TDP1 cell CPT: 2.9µM*

How did CCC(OC(=O)c1ccco1)C(=O)NCc1ccc2c(c1)OCO2 (stereo not drawn) do in these assays?
IL-1B inflam inh: -6; ELG1 repair inh: 3%; HT1080 IDH1KD tx: -3%; HT1080NT lethal: 0%; DT40 TDP1 no CPT: -18%; TDP1 cell CPT: -16%

How did Cc1ccc2c(c1)c(N=NC(N)=S)c(O)n2Cc1ccccc1 do in these assays?
IL-1B inflam inh: 22; ELG1 repair inh: 16%; HT1080 IDH1KD tx: 2%; HT1080NT lethal: 1%; DT40 TDP1 no CPT: 3.3µM*; TDP1 cell CPT: 4.1µM*

Results for COc1ccc2c(c1)CC(N1CCN(C)CC1)c1cc(OC)ccc1S2 (stereo not drawn) ?
IL-1B inflam inh: -93*; HT1080 IDH1KD tx: 21µM*; HT1080NT lethal: inconclusive; DT40 TDP1 no CPT: inconclusive; TDP1 cell CPT: inconclusive

What do the screens show for `N/C(=N\c1nc2ccccc2o1)NC(=O)c1ccc(Cl)cc1`?
IL-1B inflam inh: 8; ELG1 repair inh: inconclusive; HT1080 IDH1KD tx: 2%; HT1080NT lethal: 1%; DT40 TDP1 no CPT: -5%; TDP1 cell CPT: inconclusive

How did CC(C)(C)c1ccc(/C=N/NC(=S)NCc2ccccc2)cc1 do in these assays?
IL-1B inflam inh: 35; ELG1 repair inh: -32%; HT1080 IDH1KD tx: 9%; HT1080NT lethal: -1%; DT40 TDP1 no CPT: inconclusive; TDP1 cell CPT: inconclusive

What do the screens show for `CC(=O)N1CCc2cc(NC(=O)C3(C)CCN3Cc3ccccc3Cl)ccc21` (stereo not drawn)?
IL-1B inflam inh: -22; DT40 TDP1 no CPT: inconclusive; TDP1 cell CPT: -20%

Results for CCOC(=O)N1CCN(Cc2nc3cc(NC(=O)c4ccccc4OC)ccc3n2C(C)C)CC1 ?
DT40 TDP1 no CPT: 2.3µM*; TDP1 cell CPT: 3.7µM*

What do the screens show for `COc1ccc(/C=N/NC(=O)CCC(=O)Nc2ccc(F)cc2)c(OC)c1`?
IL-1B inflam inh: -16; ELG1 repair inh: -3%; HT1080 IDH1KD tx: 2%; HT1080NT lethal: -1%; DT40 TDP1 no CPT: 7%; TDP1 cell CPT: -2%

Results for CCN(C1CCCCC1)S(=O)(=O)CCNC(=O)c1ccc2c(c1)OCO2 ?
IL-1B inflam inh: -19; ELG1 repair inh: -18%; HT1080 IDH1KD tx: 1%; HT1080NT lethal: 1%; DT40 TDP1 no CPT: inconclusive; TDP1 cell CPT: 23µM*

What do the screens show for `COc1cc(N=Nc2ccc(Br)cc2)cc(C=O)c1O`?
IL-1B inflam inh: -20; HT1080 IDH1KD tx: -24%; HT1080NT lethal: -16%; DT40 TDP1 no CPT: 4.6µM*; TDP1 cell CPT: 5.2µM*

Results for COc1ccc(Oc2c(Cl)cnn(-c3ccc(Cl)c(Cl)c3)c2=O)cc1 ?
IL-1B inflam inh: -113*; ELG1 repair inh: inconclusive; HT1080 IDH1KD tx: inconclusive; HT1080NT lethal: 18µM*; DT40 TDP1 no CPT: inconclusive; TDP1 cell CPT: inconclusive

What do the screens show for `CSc1ccc(COC(=O)CCS(=O)(=O)c2ccc(C)cc2)cc1`?
IL-1B inflam inh: 5; ELG1 repair inh: 13%; HT1080 IDH1KD tx: -9%; HT1080NT lethal: -5%; DT40 TDP1 no CPT: 4%; TDP1 cell CPT: -5%

How did Cc1cc(F)cc(-c2cc(C(=O)NCc3ccccn3)[nH]n2)c1 do in these assays?
IL-1B inflam inh: -86*; HT1080 IDH1KD tx: 20%; HT1080NT lethal: inconclusive; DT40 TDP1 no CPT: -5%; TDP1 cell CPT: -6%

How did COc1ccc(CCNC(=O)CCc2c(C)nc3cc(-c4cccc(F)c4)nn3c2C)cc1OC do in these assays?
DT40 TDP1 no CPT: 8.2µM*; TDP1 cell CPT: 8.2µM*

How did O=C(COC(=O)/C=C/c1ccc(C(F)(F)F)cc1)NC1CCS(=O)(=O)C1 (stereo not drawn) do in these assays?
IL-1B inflam inh: -1; ELG1 repair inh: 13%; HT1080 IDH1KD tx: 17%; HT1080NT lethal: 3%; DT40 TDP1 no CPT: 21µM*; TDP1 cell CPT: inconclusive

What do the screens show for `Cn1cc(C(=O)N/N=C/c2cccc([N+](=O)[O-])c2)c2ccccc21`?
ELG1 repair inh: 0%; HT1080 IDH1KD tx: 6%; HT1080NT lethal: 0%; DT40 TDP1 no CPT: inconclusive; TDP1 cell CPT: -5%

How did CCc1ccc2oc(C(=O)Nc3cccc(Cl)c3C)cc(=O)c2c1 do in these assays?
DT40 TDP1 no CPT: -24%; TDP1 cell CPT: inconclusive

What do the screens show for `CC(=O)CSc1nsc(SCC(C)=O)c1C#N`?
IL-1B inflam inh: 8; ELG1 repair inh: -3%; HT1080 IDH1KD tx: -3%; HT1080NT lethal: -7%; DT40 TDP1 no CPT: 18µM*; TDP1 cell CPT: 18µM*

What do the screens show for `O=C1N/C(=N\N=C\c2cccnc2)SC1Cc1ccc(SC(F)F)cc1` (stereo not drawn)?
IL-1B inflam inh: 107; ELG1 repair inh: 20%; HT1080 IDH1KD tx: 23µM*; HT1080NT lethal: inconclusive; DT40 TDP1 no CPT: 3.7µM*; TDP1 cell CPT: 2.9µM*

How did Cc1cc(C)cc(-n2ncc3c2CCCC3NC(=O)c2cc(C)oc2C)c1 (stereo not drawn) do in these assays?
IL-1B inflam inh: -29; ELG1 repair inh: -7%; HT1080 IDH1KD tx: -18%; HT1080NT lethal: -15%; DT40 TDP1 no CPT: 23µM*; TDP1 cell CPT: inconclusive

Results for CCCCNc1c(-c2cccnc2)nc2nc(C)cc(C)n12 ?
IL-1B inflam inh: 0; HT1080 IDH1KD tx: 11%; HT1080NT lethal: 18%; DT40 TDP1 no CPT: 12µM*; TDP1 cell CPT: inconclusive
